Compounds with a hit are over-represented: about 11% of the library has one in this group of screens.
Luciferase inh – inhibitors of firefly (Photinus pyralis) luciferase | purified P. pyralis luciferase, luminescence, biochemical | Potency, µM (titrated, usually from 115 µM), most hits filed as inhibitors | AID 1347043 | P08659 | 2.5% of 76,000 active; also: nearly all actives have a fitted effect of over 65% in size
Target sequence (P08659 whole entry, looked up): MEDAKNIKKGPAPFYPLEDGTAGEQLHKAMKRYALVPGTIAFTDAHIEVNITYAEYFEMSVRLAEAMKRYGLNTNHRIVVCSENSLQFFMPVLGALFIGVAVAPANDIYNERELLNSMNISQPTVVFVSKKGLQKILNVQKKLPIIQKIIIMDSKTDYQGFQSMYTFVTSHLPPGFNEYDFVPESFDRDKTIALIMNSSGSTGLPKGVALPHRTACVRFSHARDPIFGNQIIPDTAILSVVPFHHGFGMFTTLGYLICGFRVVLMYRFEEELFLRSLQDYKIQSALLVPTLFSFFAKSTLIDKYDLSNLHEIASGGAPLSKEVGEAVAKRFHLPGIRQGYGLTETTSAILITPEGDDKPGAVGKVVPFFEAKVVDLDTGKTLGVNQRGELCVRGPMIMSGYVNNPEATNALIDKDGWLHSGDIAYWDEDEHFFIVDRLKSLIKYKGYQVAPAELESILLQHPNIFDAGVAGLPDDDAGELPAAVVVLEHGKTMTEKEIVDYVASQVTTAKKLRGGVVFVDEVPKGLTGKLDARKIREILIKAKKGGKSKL
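Cell-free enzyme assay, 10nM P. pyralis luciferase, luciferin and ATP each at 10uM. Inhibition profiled over a 6-point titration, read as luminescence.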
hNpr1 antagonist – blocks ANP-stimulated signaling of human Npr1 receptor | 1.6% of 76,000 active | HEK293 hNpr1 GloSensor cGMP, ANP-stimulated luminescence | Potency, µM (highest dose often 46.3 µM), without a hit: top-dose activity change, negative = inhibition, actives largely listed as inhibitors | AID 1347048; calls by dose curve; also: nearly all actives have a fitted effect of over 60% in size
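Compound pre-incubated 30 min at room temperature on GloSensor-loaded HEK293 cells stably carrying hNpr1 and the pGS-40F cGMP biosensor. Stimulation uses hNppA at 0.1 nM final; luminescence is taken at baseline and 20 min post-agonist.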
NIH3T3 tox – NIH 3T3 cell cytotoxicity | NIH 3T3 viability, CellTiter-Glo ATP luminescence, 48-72 h | Potency, µM (top dose mostly 96.7 µM), for inactives: at the highest dose activity change, negative = cytotoxicity, usual class: inhibitors | 4.3% of 94,000 active | AID 1345082; also: nearly all actives have a fitted effect of over 55% in size
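Cytotoxicity was measured by CellTiter-Glo ATP luminescence after 48 or 72 h compound exposure at 37 °C. Mouse NIH 3T3 fibroblasts were seeded at 400 cells/well and dosed by 23 nL pin transfer.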
HEK293 tox – kills HEK 293 cells; 6.6% of 94,000 active; HEK 293 viability, ATP luminescence (CellTiter-Glo), 48-72 h; Potency, µM (top dose mostly 115 µM), for inactives: at the top dose activity change, negative = cytotoxicity, hits mostly inhibitors; also: nearly all actives have a fitted effect of over 60% in size
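ATP-coupled CellTiter-Glo luminescence served as viability read-out, recorded 10 min after reagent addition at room temperature. HEK 293 cells, 250 cells/well, had been incubated with pintool-transferred compound for 48 or 72 hr at 37 degree Celsius.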
Active calls of the source: *; [ ] = dose if it differs, or a comment. Unless noted, calls follow the shape of the dose curve; as a rule, active = well fitted curve in the direction sought with a large enough effect; inconclusive = small, poorly fitted or top-dose-only effect, or another doubt; inactive = no such curve, though single readings can be large; an effect the other way counts as inactive or inconclusive. % is scaled to controls: 0 for no effect and ±100 for the full control effect; potency is read from the fitted curve at half-maximal effect.

Screening OC[C@@H]1[C@H]2CN(Cc3ccoc3)CCN2C[C@H]1c1ccccc1 returned NIH3T3 tox -10% and HEK293 tox inconclusive.
Screening CCOC(=O)[C@H]1CN(C(=O)NC2CCCC2)[C@]2(C)C(=O)N(CCOC(C)=O)c3ccccc3[C@H]12 returned NIH3T3 tox inconclusive and HEK293 tox -24%[57.5 µM].
`O=C(NCc1ccc(F)cc1)[C@H]1CN2CCC1C[C@@H]2Cn1cc(COc2ccccc2)nn1` (some centres not stated) gave Luciferase inh inactive, hNpr1 antagonist 1%, NIH3T3 tox -17% and HEK293 tox inconclusive.
Screening COc1ccc(C(=O)N2CC3(CCN(C)CC3)c3cc(OC)c(OCc4ccccc4)cc32)cn1 returned Luciferase inh inactive, hNpr1 antagonist 5%, NIH3T3 tox inconclusive and HEK293 tox 79µM*.
COc1cc2c(cc1OCc1ccccc1)N(C(=O)c1cc3ccccc3n1C)CC21CCN(C)CC1 was read as Luciferase inh inactive, hNpr1 antagonist -2%, NIH3T3 tox 13µM* and HEK293 tox 25µM*.
O=C1N(c2ccccn2)C[C@H]2CN(Cc3ccccc3)CCN12 was read as Luciferase inh 20µM*, hNpr1 antagonist -21%[70.6 µM], NIH3T3 tox -12%[138 µM] and HEK293 tox -7%[172 µM].
`COc1cc2c(cc1OCc1ccccc1)N(C(=O)COc1ccccc1C(N)=O)CC21CCN(C)CC1` gave Luciferase inh inactive, hNpr1 antagonist 4%, NIH3T3 tox 22µM* and HEK293 tox 40µM*.
Screening O=C1NC[C@H]2CN(Cc3ccccc3)CCN12 returned Luciferase inh inactive, hNpr1 antagonist 0%[70.6 µM], NIH3T3 tox -13%[174 µM] and HEK293 tox -18%[230 µM].
CC[C@H]1CN2CC[C@H]1C[C@@H]2CNC(=O)Nc1ccc(C(C)(C)C)cc1 was read as Luciferase inh inactive, hNpr1 antagonist -3%[70.6 µM], NIH3T3 tox inconclusive and HEK293 tox 71µM*.
Fc1cnccc1CN1CC[C@@H]2CN(Cc3ccccc3)[C@@H]2C1 was read as NIH3T3 tox -14% and HEK293 tox -24%.
Screening Cn1cc(C(=O)N2[C@H]3CC[C@@H]2c2cnc(-c4ccc(F)cc4)nc2C3)cn1 returned Luciferase inh inactive, hNpr1 antagonist 0%, NIH3T3 tox -23% and HEK293 tox inconclusive.
COc1ccccc1-c1cc([C@H]2CN3CC[C@H]2C[C@@H]3COC(=O)Nc2ccc(C(C)(C)C)cc2)n(C)n1 was read as Luciferase inh inactive, hNpr1 antagonist -2%, NIH3T3 tox 22µM* and HEK293 tox 25µM*.
COc1cc2c(cc1OCc1ccccc1)N(C(=O)COc1ccccc1)CC21CCN(C)CC1 was read as Luciferase inh inactive, hNpr1 antagonist 0%, NIH3T3 tox 22µM* and HEK293 tox 28µM*.
Screening O=C(NC[C@H]1C[C@@H]2CCN1C[C@@H]2CN1CCN(c2ccc(F)cc2)CC1)Nc1ccsc1 returned Luciferase inh inactive, hNpr1 antagonist 1%, NIH3T3 tox inconclusive and HEK293 tox 79µM*.
Screening C#C[C@H]1CN2CC[C@H]1C[C@@H]2CNCc1ccc(OC)cc1 returned Luciferase inh inactive, hNpr1 antagonist 5%[70.6 µM], NIH3T3 tox inconclusive and HEK293 tox inconclusive.
For COc1ccc(CNC[C@H]2C[C@@H]3CCN2C[C@@H]3c2cc(-c3cccs3)nn2C)cc1 the results were Luciferase inh inactive, hNpr1 antagonist 1%[70.6 µM], NIH3T3 tox inconclusive and HEK293 tox 45µM*.
For Cc1cccc(CN2C[C@@H]3C[C@H]2C(=O)N(C)c2ccccc2O3)n1 the results were Luciferase inh inactive, hNpr1 antagonist 1%[70.6 µM], NIH3T3 tox -19%[138 µM] and HEK293 tox -13%[172 µM].
`CC(=O)N1C2CCC1CN(C(C)C)C2` gave NIH3T3 tox -16%[174 µM] and HEK293 tox -13%[230 µM].
COc1ccc(CNC[C@H]2C[C@@H]3CCN2C[C@@H]3c2cc(-c3ccc(F)cc3)nn2C)cc1 was read as Luciferase inh inactive, hNpr1 antagonist 1%[70.6 µM], NIH3T3 tox 89µM* and HEK293 tox 45µM*.
`COc1cc2c(cc1Oc1ccccc1)NC(=O)C21CCN(C(=O)c2scnc2C)CC1` gave Luciferase inh inactive, hNpr1 antagonist -17%, NIH3T3 tox inconclusive and HEK293 tox 45µM*.
For COc1ccccc1CNC(=O)[C@H]1CN2CC[C@H]1C[C@@H]2Cn1cc(-c2ccccc2)nn1 the results were Luciferase inh inactive, hNpr1 antagonist 1%[70.6 µM], NIH3T3 tox -23%[174 µM] and HEK293 tox -1%[172 µM].
For CSc1cccc(NC(=O)NC[C@H]2C[C@@H]3CCN2C[C@@H]3CN(C)CCc2ccccn2)c1 the results were Luciferase inh inactive, hNpr1 antagonist -3%, NIH3T3 tox 79µM* and HEK293 tox inconclusive.
Screening C=C[C@H]1CN2CC[C@H]1C[C@@H]2CNC(=O)Nc1cccc(C(F)(F)F)c1 returned Luciferase inh inactive, hNpr1 antagonist -1%[70.6 µM], NIH3T3 tox inconclusive and HEK293 tox 100µM*.
`COc1cc2c(cc1CCc1ccccc1)N([S+](=O)([O-])c1ccc3c(c1)CCO3)CC21CCN(C(C)=O)CC1` gave Luciferase inh inactive, hNpr1 antagonist -3%, NIH3T3 tox 25µM* and HEK293 tox inconclusive.
Cn1nc(-c2cccs2)cc1[C@H]1CN2CC[C@H]1C[C@@H]2CNC(=O)NCc1ccccc1 was read as Luciferase inh inactive, hNpr1 antagonist 0%, NIH3T3 tox -30% and HEK293 tox -15%.
COc1cc2c(cc1OCC1CC1)NC(=O)C21CCN(C(=O)c2cccnc2)CC1 was read as Luciferase inh inactive, hNpr1 antagonist 3%[70.6 µM], NIH3T3 tox 25µM* and HEK293 tox -16%[172 µM].
`COCC(=O)N1CCC2(CC1)C(=O)Nc1cc(Oc3ccccc3)c(OC)cc12` gave Luciferase inh inactive, hNpr1 antagonist -5%[70.6 µM], NIH3T3 tox -26%[138 µM] and HEK293 tox inconclusive.
For COc1cc2c(cc1OCc1ccccc1)N(C(=O)c1cnn(C)c1)CC21CCN(C)CC1 the results were Luciferase inh inactive, hNpr1 antagonist -1%, NIH3T3 tox inconclusive and HEK293 tox inconclusive.
`O=C1NCCCCCCN(Cc2ccncc2)[C@@H]2CN(C(=O)COc3ccc(F)cc3)CC[C@@H]12` gave Luciferase inh inactive, hNpr1 antagonist 7%, NIH3T3 tox 35µM* and HEK293 tox -5%.
For O=C(Nc1ccccc1)[C@H]1CN2CCC1C[C@@H]2Cn1cc(CSc2ccccc2)nn1 (some centres not stated) the results were Luciferase inh inactive, hNpr1 antagonist 2%[70.6 µM], NIH3T3 tox 100µM* and HEK293 tox 100µM*.
CNCc1cn(C[C@H]2CC3CCN2C[C@@H]3C(=O)Nc2ccccc2)nn1 (some centres not stated) was read as Luciferase inh inactive, hNpr1 antagonist 3%[70.6 µM], NIH3T3 tox -1%[174 µM] and HEK293 tox -1%[172 µM].
CCOC(=O)[C@H]1CN(C(=O)c2ccno2)[C@]2(C)C(=O)N(CC3CC3)c3ccccc3[C@H]12 was read as NIH3T3 tox -31%[46.1 µM] and HEK293 tox inconclusive.
